Active and inactive are the calls of the source. The call rests on the fitted dose curve; in most records, active means well fitted curve in the direction sought with a large enough effect in the repeat runs; inconclusive means weak or mixed curves; inactive means flat fitted curve, though single readings scatter.
Assay: qHTS assay to test for compound auto fluorescence at 460 nm (blue) in HepG2 cells (AID 720687)
Details: autofluorescence 405/460 nm, 1 h; series mostly up to 91.3 µM
Source text: U.S. Tox21 Program National Center for Advancing Translational Sciences [NCATS] NIH Chemical Genomics Center [NCGC] U.S. Environmental Protection Agency [EPA] National Institutes of Environmental Health Sciences [NIEHS] National Toxicology Program [NTP] U.S. Food and Drug Administration [FDA] Tox21 Assay Overview: Compound auto fluorescence often interferes with screening of the compound library against various biological targets and signaling pathways. Some of these compounds may have fluorophoric properties. Such properties may interfere with the assay outputs resulting in false positives and/or negatives. To decrease such complications and ensure the compound activities are relevant in terms of biological response, the Tox21 10K compound library was screened for auto fluorescence. From the fluorophores used as reporter signals in our screening assays, the auto fluorescence equivalencies of compounds against three fluorophores have been evaluated: Triamterene, Fluorescein and Rose Bengal sodium for blue, green and red fluorescence, respectively. The fluorescence intensities were measured using Excitation/Emission wavelengths at 405/460nm, 485/535nm and 540/590nm for blue, green and red labels, respectively. This assay includes the blue fluorescence data.
Tox21 Assay Protocol Summary: 2,000 HepG2 cells in 5 uL of culture medium (MEM containing 10% FBS) per well were dispensed into black wall/clear bottom 1536-well plates using a Multidrop Combi Dispenser (ThermoFisher Scientific, Waltham, MA). The assay plates were incubated overnight at 37 C to allow cell attachment to the well bottom, followed by the transfer of 23 nL compound or DMSO vehicle by a pintool work station (Kalypsys , San Diego, CA). After the assay plates were incubated for 1 hr at 37 C and 5% CO2, fluorescence intensities in the assay plates were measured by an Envision (PerkinElmer, Shelton, CT) plate reader using three labels for measuring blue, green and red fluorescence at […] 460, 535 and 590 nm respectively.
With `CCCSc1ccc2nc(NC(=O)OC)[nH]c2c1` the outcome was “inactive”. In the case of `Cc1ccc(N(C)C)cc1`, the outcome is reported as “inactive”. For `CCCCCCCC(=O)OC`, the outcome was “inactive”. For `CCCCCOC(C)=O`, the outcome was “inactive”. For `CC(=O)OCC(=O)[C@@]12N=C(C)O[C@@H]1C[C@H]1[C@@H]3CCC4=CC(=O)C=C[C@]4(C)[C@H]3[C@@H](O)C[C@@]12C`, the outcome was “inactive”. In the case of `CCCCOC(=O)COc1ccc(Cl)cc1Cl`, the outcome is reported as “inactive”. In the case of `Cc1ccc2oc(=O)ccc2c1`, the outcome is reported as “inactive”. In the case of `COCCCOc1ccnc(CS(=O)c2nc3ccccc3[nH]2)c1C` (stereo not given), the outcome is reported as “inactive”. With `O=c1[nH]nnc2ccccc12` the outcome was “inactive”. With `O=C(CC(C(=O)OC1CCCCC1)S(=O)(=O)O)OC1CCCCC1` (stereo not given) the outcome was “inactive”. In the case of `CCCCC(CC)CO` (stereo not given), the outcome is reported as “inactive”. In the case of `CCCCCC/C(C=O)=C\c1ccccc1`, the outcome is reported as “inactive”. For `CC(C)(N)CO`, the outcome was “inactive”. For `CCCCCCCCCCCCc1ccccc1`, the outcome was “inactive”. In the case of `O=C(O)c1cc(C(=O)O)cc(S(=O)(=O)O)c1`, the outcome is reported as “inactive”. In the case of `CN(C)CCC(c1ccc(Cl)cc1)c1ccccn1` (stereo not given), the outcome is reported as “inactive”. With `N[C@@H](Cc1cc(I)c(Oc2cc(I)c(O)c(I)c2)c(I)c1)C(=O)O` the outcome was “inactive”. With `CCN(CC)c1ccc(C(=O)c2ccccc2C(=O)O)c(O)c1` the outcome was “inactive”. With `CCCC(C)=O` the outcome was “inactive”. In the case of `c1ccc(OCCOc2ccccc2)cc1`, the outcome is reported as “inactive”. With `O=c1[nH]c(=O)n([C@H]2C[C@H](O)[C@@H](CO)O2)cc1Br` the outcome was “inactive”. In the case of `C=C(C)C(=O)OCCOCCOCCOC(=O)C(=C)C`, the outcome is reported as “inactive”. With `CCC(O)OC(O)CC` (stereo not given) the outcome was “inactive”. With `CCCCCCOCCO` the outcome was “inactive”. With `CCCCCCCCCCCCCCCO` the outcome was “inactive”. For `O=C=NCCCCCCN=C=O`, the outcome was “inactive”. For `COc1ccc(Nc2ccccc2)c(C)c1`, the outcome was “inactive”. For `O=[N+]([O-])c1ccc(/C=C/c2ccc([N+](=O)[O-])cc2S(=O)(=O)O)c(S(=O)(=O)O)c1`, the outcome was “inactive”. With `CC1=CC(=O)NS(=O)(=O)O1` the outcome was “inactive”. For `C=CCOC(=O)c1ccccc1C(=O)OCC=C`, the outcome was “inactive”. For `CC1CCC(C(C)C)C(O)C1` (stereo not given), the outcome was “inactive”. In the case of `CC(C)c1ccc(S(=O)(=O)O)cc1`, the outcome is reported as “inactive”. For `OCC(CO)(CBr)CBr`, the outcome was “inactive”. With `CC(=O)CC(=O)Nc1ccccc1C` the outcome was “inactive”. For `CCCCCC(N)=O`, the outcome was “inactive”. For `CN(C)CCC(c1ccccc1)c1ccccn1` (stereo not given), the outcome was “inactive”. In the case of `O=C1CCC(N2C(=O)c3ccccc3C2=O)C(=O)N1` (stereo not given), the outcome is reported as “inactive”. With `O=C(O)c1ccc2c(c1)C(=O)OC2=O` the outcome was “inactive”. In the case of `O=C(O)c1ccc(C(=O)O)cc1`, the outcome is reported as “inactive”. For `O=C(O)c1cc(O)c(O)c(O)c1`, the outcome was “inactive”.
